In test [1] the test system is Saccharomyces cerevisiae BY4741 SeMeCo community. In words: z-score of prototroph abundance vs DMSO median; higher = larger share of this subpopulation than in DMSO controls. Particulars: 10 µM; 24 h; SM minimal medium; subpopulation (auxotrophy): Prototroph. In a few lines:
(§1)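 Automated confocal microscopy of paraformaldehyde-fixed cells was used to follow a Saccharomyces cerevisiae BY4741 community carrying four plasmids, each restoring one auxotrophy and encoding a distinct fluorescent protein. The community was pre-grown overnight to OD600 1.0, diluted to 0.3, and added at 70 µl to 384-well plates acoustically predosed with library drugs (10 µM final) for 24 h of growth in minimal SM medium. Single-auxotroph fluorescent strains set thresholds and autofluorescence correction, and each subpopulation's abundance was scored as a z-score against the vehicle-well median.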

For test [2] the test system is unchanged. The test can be described thus: z-score of subpopulation abundance vs DMSO median, subpopulation auxotrophic for M; higher = larger share of this subpopulation than in DMSO controls. Particulars: 10 µM; 24 h; SM minimal medium; subpopulation (auxotrophy): M. In a few lines: as §1
For test [3] the test system is unchanged. The test can be described thus: z-score of subpopulation abundance vs DMSO median, subpopulation auxotrophic for L; higher = larger share of this subpopulation than in DMSO controls. Particulars: 10 µM; 24 h; SM minimal medium; subpopulation (auxotrophy): L. In a few lines:
as §1

Test [4] has the same test system. The test can be described thus: z-score of subpopulation abundance vs DMSO median, subpopulation auxotrophic for U; higher = larger share of this subpopulation than in DMSO controls. To be noted: 10 µM; 24 h; SM minimal medium; subpopulation (auxotrophy): U. An outline of the steps: as §1
Test [5] shares this test system. The test can be described thus: z-score of subpopulation abundance vs DMSO median, subpopulation auxotrophic for H; higher = larger share of this subpopulation than in DMSO controls. Particulars: 10 µM; 24 h; SM minimal medium; subpopulation (auxotrophy): H. In a few lines: as §1
Test [6] shares this test system. In words: z-score of subpopulation abundance vs DMSO median, subpopulation auxotrophic for LU; higher = larger share of this subpopulation than in DMSO controls. Particulars: 10 µM; 24 h; SM minimal medium; subpopulation (auxotrophy): LU. In a few lines: as §1
Test [7] shares this test system. In words: z-score of subpopulation abundance vs DMSO median, subpopulation auxotrophic for LM; higher = larger share of this subpopulation than in DMSO controls. Particulars: 10 µM; 24 h; SM minimal medium; subpopulation (auxotrophy): LM. An outline of the steps:
as §1

Test [8] has the same test system. The test can be described thus: z-score of subpopulation abundance vs DMSO median, subpopulation auxotrophic for HU; higher = larger share of this subpopulation than in DMSO controls. To be noted: 10 µM; 24 h; SM minimal medium; subpopulation (auxotrophy): HU. An outline of the steps:
as §1

Test [9] shares this test system. In words: z-score of subpopulation abundance vs DMSO median, subpopulation auxotrophic for UM; higher = larger share of this subpopulation than in DMSO controls. Particulars: 10 µM; 24 h; SM minimal medium; subpopulation (auxotrophy): UM. In a few lines: as §1
Test [10] has the same test system. In words: z-score of subpopulation abundance vs DMSO median, subpopulation auxotrophic for HL; higher = larger share of this subpopulation than in DMSO controls. To be noted: 10 µM; 24 h; SM minimal medium; subpopulation (auxotrophy): HL. An outline of the steps:
as §1

The test system is the same in test [11]. In words: z-score of subpopulation abundance vs DMSO median, subpopulation auxotrophic for HLU; higher = larger share of this subpopulation than in DMSO controls. Particulars: 10 µM; 24 h; SM minimal medium; subpopulation (auxotrophy): HLU. In a few lines: as §1
Test [12] has the same test system. In words: z-score of subpopulation abundance vs DMSO median, subpopulation auxotrophic for HUM; higher = larger share of this subpopulation than in DMSO controls. Particulars: 10 µM; 24 h; SM minimal medium; subpopulation (auxotrophy): HUM. In a few lines: as §1
The test system is the same in test [13]. In words: z-score of subpopulation abundance vs DMSO median, subpopulation auxotrophic for LUM; higher = larger share of this subpopulation than in DMSO controls. Particulars: 10 µM; 24 h; SM minimal medium; subpopulation (auxotrophy): LUM. In a few lines:
as §1

For test [14] the test system is unchanged. In words: z-score of subpopulation abundance vs DMSO median, subpopulation auxotrophic for HLUM; higher = larger share of this subpopulation than in DMSO controls. To be noted: 10 µM; 24 h; SM minimal medium; subpopulation (auxotrophy): HLUM. In a few lines:
as §1

Test [15] has the same test system. The test can be described thus: mean cell size (pixel area) (pixels); higher = larger cells. To be noted: 10 µM; 24 h; SM minimal medium. In a few lines:
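Plates of 384 wells were acoustically predosed with drug at a final 10 µM in SM medium, and 70 µl of a Saccharomyces cerevisiae BY4741 preculture diluted from OD600 = 1.0 to OD600 = 0.3 was added for 24 h. The yeast formed a four-plasmid fluorescent community in which each plasmid complements one auxotrophy and carries a fluorescent marker. Fixed cells were imaged by automated confocal microscopy and analysed in Harmony for mean cell pixel area per well. Values are means of 3 replicates. Same SeMeCo high-content imaging drug screen: Selleck FDA-approved drugs at 10 µM, 24 h in SM medium, 384-well plates, 3 replicates.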

Test [16] shares this test system. In words: z-score of subpopulation abundance vs DMSO median, subpopulation auxotrophic for HM; higher = larger share of this subpopulation than in DMSO controls. To be noted: 10 µM; 24 h; SM minimal medium; subpopulation (auxotrophy): HM. In a few lines:
as §1

Test [17] shares this test system. In words: z-score of subpopulation abundance vs DMSO median, subpopulation auxotrophic for HLM; higher = larger share of this subpopulation than in DMSO controls. To be noted: 10 µM; 24 h; SM minimal medium; subpopulation (auxotrophy): HLM. An outline of the steps: as §1

Each structure is given as a SMILES string. ± gives the standard deviation of the averaged measurements.

Take `CC(C)(C)C1CCC(CC2=C(O)c3ccccc3C(=O)C2=O)CC1` (stereo not given) [Buparvaquone]: the “z-score of prototroph abundance” value in test [1] was -0.85. Moreover, the “z-score of subpopulation abundance” value was 2.2 in [2]; 0.5 in test [3]; -0.95 in [4]; -0.05 in test [5]; 0.03 in test [6]; 0.78 in [7]. Further, the “z-score of subpopulation abundance” value in [8] was -0.75; in test [9], 0.54; in test [10], -0.13; in [11], 0.03; in [12], 0.83; in test [13], 0.35. For the same compound, the “z-score of subpopulation abundance” value in [14] turned out to be 0.04.
The compound `O=C(O)c1ccccc1C(=O)Nc1ccc(S(=O)(=O)Nc2nccs2)cc1` [Phthalylsulfathiazole] showed a mean cell size in [15] of 12 ± 0.48. Moreover, the “z-score of subpopulation abundance” value in test [2] is 1.08; in [3], -0.97; in [4], 1.18; in [6] it was -0.05; in [7], 0.02; in test [16] it was 0.77. The “z-score of subpopulation abundance” value in [9] is 1.23; in test [10] it was -0.66; in test [11], 0.04; in [14] it was 0.99.
In the case of `COc1cc(O)c(C(=O)Nc2nc(C(=O)NCCN(C(C)C)C(C)C)cs2)cc1OC` [Acotiamide], the mean cell size in [15] is 12.14 ± 0.12. Also, the “z-score of prototroph abundance” value in [1] was -0.88. In addition, the “z-score of subpopulation abundance” value in test [2] was 0.17; in test [3], 1.18; in test [4], -0.39; in [5] it was 0.24; in test [6] it was 0.41; in test [16], 0.64. Also, the “z-score of subpopulation abundance” value was -0.06 in test [8]; 0.28 in [9]; 1.61 in test [11]; 0.93 in [12]; 1.3 in test [13]; 1.15 in test [14].
In test [15], `CC(=O)OCC[N+](C)(C)C` [Acetylcholine iodide] registered a mean cell size of 12.42 ± 0.1. For the same compound, the “z-score of prototroph abundance” value in [1] came to 1.05. In addition, the “z-score of subpopulation abundance” value in [2] was -0.32; in test [4], 0.13; in test [5] it was -0.21; in [6] it was -0.57; in test [7], -0.62; in [16] it was -1.48. In addition, the “z-score of subpopulation abundance” value is -0.12 in test [8]; -0.89 in test [10]; 0.05 in test [11]; -1.52 in [17]; -0.36 in test [12]; -1.27 in test [13]. For the same compound, the “z-score of subpopulation abundance” value in [14] is -1.3.
In turn, `CCC(=O)NS(=O)(=O)c1ccc(-c2c(-c3ccccc3)noc2C)cc1` [Parecoxib] returned a mean cell size in test [15] of 12.6 ± 0.088. Also, the “z-score of prototroph abundance” value in test [1] was -0.12. The “z-score of subpopulation abundance” value in test [2] is 0.6; in test [3] it was 0.2; in test [5], 0.1; in test [6], -0.15; in test [7] it was 0.77; in [9] it was 0.49. In addition, the “z-score of subpopulation abundance” value was 0.12 in [10], 0.16 in [11], -0.44 in [12] and 0.13 in test [13].
Regarding `C/C=C\c1ccc(O)c(OC)c1` [Isoeugenol], in test [15], the mean cell size is 12.02 ± 0.031. For the same compound, the “z-score of prototroph abundance” value in [1] is -0.36. Besides, the “z-score of subpopulation abundance” value in test [2] was 0.59; in [4] it was 0.4; in test [5] it was -0.8; in [6], -0.07; in [7], 0.87; in test [16], 0.2. Besides, the “z-score of subpopulation abundance” value in test [8] is -0.46; in test [9], 1.01; in test [10] it was -0.5; in test [11], 0.2; in test [17] it was -0.07; in test [12], 0.5. Besides, the “z-score of subpopulation abundance” value came out at 0.33 in test [13] and 0.03 in test [14].
For the compound `CC[C@H]1OC(=O)[C@H](C)[C@@H](O[C@H]2C[C@@](C)(OC)[C@@H](O)[C@H](C)O2)[C@H](C)[C@@H](O[C@@H]2O[C@H](C)C[C@H](N(C)C)[C@H]2O)[C@](C)(O)C[C@@H](C)[C@@H]2N[C@@H](COCCOC)O[C@H]([C@H]2C)[C@]1(C)O` [Dirithromycin], the mean cell size in test [15] is 12.3 ± 0.27. In test [1], the “z-score of prototroph abundance” value stood at 0.11. Also, the “z-score of subpopulation abundance” value was 0.26 in test [2]; 0.26 in [4]; -0.21 in [5]; 0.32 in [6]; 0.49 in [7]; -0.53 in test [16]. Besides, the “z-score of subpopulation abundance” value was -0.26 in test [8]; -0.05 in test [9]; -0.09 in test [10]; -0.71 in test [11]; -0.77 in [17]; -0.1 in [12]. The “z-score of subpopulation abundance” value was 0.3 in [13] and -0.46 in [14].
`O=C1OCCN1/N=C/c1ccc([N+](=O)[O-])o1` [Furazolidone] gave a mean cell size in test [15] of 13.1 ± 0.18. For the same compound, the “z-score of subpopulation abundance” value in [2] was 1.9; in test [3], 2.57; in test [4], -7.17; in test [5], 3.6; in test [6] it was -5.41; in test [16] it was 0.39. Also, the “z-score of subpopulation abundance” value in [10] was 2.14; in [11], -2.4; in test [12], -3.95; in test [13], -2.42; in test [14] it was -0.24.

Source of the values: the supplement of paper PMC8975748.
